High-throughput results deposited in PubChem by Broad Institute.
Only some compounds are listed: those with a hit (about 4.8% of all), similar ones and a draw of the others.
AI-2 QS modul: Vibrio harveyi AI-2 quorum sensing modulation. actives 0.4% (n = 300,000). Vibrio harveyi JMH597 AI-2 luminescence/OD600 ratio, 9 h; active compounds read low; strain lacks LuxN and CqsS sensors; 0 = neutral-control median. AID 2094. activity change, % at 7.5 µM; in the data active = activity change below about -75%, passing the limit was not always enough; inconclusive = no clear call, values can overlap the other calls;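 also: luminescence divided by OD600 gain over 9 h not by final OD600 alone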
HIF activator: HIF pathway transcriptional activation; U2OS HRE-luciferase reporter, luminescence; normalized: DMSO 0%, desferrioxamine 100%; activation, % at 7.5 µM (by protocol); actives 0.32% (n = 300,000); AID 1910;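 active = mean activation of at least 10% of the iron chelator positive control signal, with at least half of replicates also reaching 10%; inconclusive = mean and replicate majority disagree about reaching 10%; inactive = mean and most replicates under 10%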
ALR H2O2 inh: inhibitors of human sulfhydryl oxidase ALR | AID 485317 | actives 3.8% (n = 290,000) | purified ALR, DTT oxidation, H2O2 HRP-luminol luminescence | inhibition, % (no concentration beside the values);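 active = mean replicate inhibition above about 79%, with every replicate also reaching it, limit read from the data; inconclusive = only one of the two criteria met; inactive = mean below limit and not every replicate reaching it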
Target sequence (P55789 whole entry, looked up): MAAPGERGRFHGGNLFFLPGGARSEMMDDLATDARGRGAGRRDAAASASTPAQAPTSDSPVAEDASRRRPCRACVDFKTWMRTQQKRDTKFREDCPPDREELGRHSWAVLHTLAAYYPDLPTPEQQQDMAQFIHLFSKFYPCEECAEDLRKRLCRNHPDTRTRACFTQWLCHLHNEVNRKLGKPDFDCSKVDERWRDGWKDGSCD
Mot1-301 SUMO: inhibitors of SUMOylation pathway: yeast Mot1-301 growth rescue; actives 1% (n = 320,000); S. cerevisiae Mot1-301 growth rescue, ATP luminescence, 38.5C; percent above DMSO median, 100 means doubled; growth rescue, % at 18.8 µM;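 active = every valid replicate shows activation above 250% relative to neutral control wells; inactive = the rest, any valid replicate at or below 250%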
Numbers stand for hits; 0 = inactive; ? = inconclusive; - = no result given.

SMILES	AI-2 QS modul	HIF activator	ALR H2O2 inh	Mot1-301 SUMO
Nc1nc(SCC(=O)N2CCN(c3ccccc3)CC2)n[nH]1	0	0	0	0
C/C(=N/NC(=O)CCC(=O)Nc1ccc(Br)cc1)c1ccc(Br)cc1	0	0	0	0
CN1C=CC=C/C1=C1\SC(=S)N(c2ccccc2)C1=O	0	0	99	0
COc1ccc(S(=O)(=O)N2CCOCC2)cc1NC(=O)CSc1nnnn1C1CC1	-	-	0	0
Nc1cc(=O)[nH]c(SCc2ccccc2Cl)n1	0	0	0	0
Cc1cccc(N2CSC3=C(C#N)C(c4ccc(C)o4)CC(=O)N3C2)c1 (stereo unspecified)	0	0	99	0
CCN(CC)c1ccc(NC(=O)COC(=O)/C=C/c2nc3ccccc3s2)cc1	0	0	98.6	0
Oc1oc(-c2ccccc2)nc1C=Nc1ccccc1	0	0	0	0
CN(C)CCN1C(=O)C(=O)/C(=C(/O)c2ccc(S(=O)(=O)N3CCOCC3)cc2)C1c1ccc(Br)cc1 (stereo unspecified)	0	0	0	0
Cc1nn(CCc2n[nH]c(=S)n2-c2ccc(F)cc2)c(C)c1[N+](=O)[O-]	0	0	81	0
COc1cc(NC(=O)COC(=O)CC(NC(C)=O)c2ccccc2)cc(OC)c1 (stereo unspecified)	0	0	0	352
CCOCCCn1c(SC(C)C(=O)NCC2CCCO2)nc2sc(C)c(C)c2c1=O (stereo unspecified)	-	-	0	0
CN(C)c1ccc(C2C3C(=O)N(c4ccc(C(=O)O)cc4)C(=O)C3ON2c2ccccc2)cc1 (stereo unspecified)	0	0	76	0
CCn1cnc2cc(NCc3ccncc3)ccc21	0	-	82	0
O=C(N/N=C/c1ccc(O)cc1)c1cccc(N/N=C/c2ccc(O)cc2)c1	0	0	-	0
Fc1ccc(-c2csc(Nc3ccccn3)n2)cc1	-	0	0	0
CCN(CCCNC(=O)Cn1cc2c(n1)CCCC2)c1cccc(C)c1	0	0	98.9	0
Nc1cc2c(cc1C(=O)c1ccccc1)OCCO2	0	0	98	0
COc1ccc(NC(=O)C=C(C)C)cc1Cl	0	0	0	0
Cc1cc(C)nc(N/N=C/C2=C(N3CCOCC3)C(=C\c3ccc(Cl)cc3)/CC2)n1	0	0	97.7	0
COc1cc(/C=C(/C#N)C(=O)Nc2ccccc2)ccc1OCc1ccc(C(=O)O)cc1	0	0	0	0
CN(C)c1ccc(C(=S)N2CCNCC2)cc1	0	0	99	0
CC(=O)Oc1c(I)cc(I)cc1C(=O)Nc1ccc(Cl)cc1	0	0	0	0
CN1CCN(/N=C/c2ccc(Cl)c(Cl)c2)CC1	0	0	0	0
Nc1ccccc1OCCOCCOc1ccccc1N	0	0	98	0
SMILES	AI-2 QS modul	HIF activator	ALR H2O2 inh	Mot1-301 SUMO
CCN(CCCNC(=O)CNC(=O)Cn1cnc2ccccc2c1=O)c1ccccc1	-	-	98.0	0
Cc1c(NC(=O)c2cccc(NC(=O)Cc3ccc(F)cc3)c2)c(=O)n(-c2ccccc2)n1C	-	-	0	0
Cc1ccc(/C=C/C(=O)Nc2sc3c(c2C#N)CCCC3)o1	0	0	93	0
COc1ccc(CCC(=O)Nc2ncc(C)s2)cc1	0	0	0	0
COCCNC(=O)CNS(=O)(=O)c1ccc2nc(C)sc2c1	0	0	0	0
Cc1csc(=O)n1CCC(=O)N(C)Cc1c(F)cccc1Cl	-	-	0	0
Cc1ccc2sc(N3CCN(CCNC(=O)c4ccco4)CC3)nc2c1C	0	0	0	0
Cc1ccc(NC(=O)CSc2nc(NS(=O)(=O)c3ccccc3)cc(=O)[nH]2)cc1	0	0	98.1	0
CCCCCCCC(=O)N/N=C/c1ccc([N+](=O)[O-])o1	-132.5	0	0	0
Cc1cc(SCC(=O)c2ccc(O)c(O)c2)n2nc(C)c(-c3ccccc3)c2n1	0	0	96	0
CC1(C)Oc2cc3oc(-c4cc(O)cc(O)c4)cc3cc2CC1O (stereo unspecified)	0	0	99	0
Cc1ccc(C)c(-c2cc(C(=O)NC3CC3)c3ccccc3n2)c1	0	-	94.5	0
CCOc1ccccc1CN1CCNC(=O)C1CC(=O)NC1CCCCCCC1 (stereo unspecified)	0	0	-	0
Fc1ccc(-c2nnc(CSc3nnc(-c4cccs4)o3)o2)cc1	0	0	0	0
O=C(Nc1ccccc1N1CCCC1)c1cc2ccccc2o1	0	0	0	0
CCS(=O)(=O)c1ccc(O)c(NC(=O)/C=C/c2ccc(Cl)cc2)c1	-82.8	0	0	0
Nc1cc(N)cc(-c2nc3ccccc3[nH]2)c1	-	-	0	0
